FBW7 act = human FBW7 E3 ligase activation, primary screen; AID 1259310; Q969H0; 650,000 compounds, 0.13% hits; AlphaScreen FBW7–phospho-cyclin E peptide binding, activator screen; normalized activity (activation), % at 26.1 µM; in the data active = normalized activity above about 1.9%;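 also: purified mutant Fbw7 with reduced substrate affinity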
MITF inh = human MITF inhibition, primary screen; AID 1259374; AlphaScreen MITF homodimerization, bead proximity signal; O75030; inhibition, % at 2.6 µM; 650,000 compounds, 0.91% hits; in the data active = inhibition above about 50%;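 also: 0% = vehicle wells with protein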
GPR151 ag = activators of human GPR151. Q8TDV0. PathHunter beta-arrestin GPR151 cells, luminescence. activation, % at 11.2 µM. 650,000 compounds, 1% hits; in the data active = activation above about 4.9%;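 also: 0% = median of compound wells and 100% = cells with positive control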
TEAD-YAP block = TEAD-YAP interaction inhibition; HEK-TIYL cells, TEAD-Gal4/YAP UAS-luciferase luminescence; inhibition, % at 9.12 µM; 640,000 compounds, 1.4% hits; in the data active = inhibition above about 32%;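 also: 0% = median of test compound wells and 100% = reference inhibitor wells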
GPR151 conf act = human GPR151 activation, confirmation screen; shares compounds with GPR151 ag; GPR151 PathHunter beta-arrestin cells, luminescence, 90 min; % of EA-reagent control over plate median; activation, % at 11.2 µM; 6,700 tested, under 10 active; AID 1508609;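 active = mean percent activation across replicates above the confirmation screen cutoff of 4.91%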
GPR119 ag = counter-screen for GPR151 activators: effect on human GPR119. shares compounds with GPR151 ag. GPR119 PathHunter beta-arrestin cells, luminescence, 90 min; 0 = compound-well median, 100 = enzyme-acceptor control. activation, % at 11.2 µM. 6,700 compounds, 0.3% hits;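 active = mean percent activation in the counterscreen above 29.09%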;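 also: counterscreen on off-target GPR119 to flag nonselective hits from the GPR151 activator screen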
Target sequence (Q8TDV5 whole entry, looked up): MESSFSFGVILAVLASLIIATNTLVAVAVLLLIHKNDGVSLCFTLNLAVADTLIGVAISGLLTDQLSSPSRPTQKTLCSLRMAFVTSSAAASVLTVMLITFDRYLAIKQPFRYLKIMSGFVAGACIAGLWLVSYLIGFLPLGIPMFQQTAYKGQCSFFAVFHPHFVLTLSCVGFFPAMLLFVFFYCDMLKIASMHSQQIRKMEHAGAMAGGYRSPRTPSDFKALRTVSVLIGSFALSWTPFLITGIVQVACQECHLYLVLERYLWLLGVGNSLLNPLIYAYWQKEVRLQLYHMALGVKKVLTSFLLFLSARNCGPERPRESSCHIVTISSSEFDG
* hit, by the source's call; · = no result shown; ! = a repeat was not active. An excerpt weighted towards active compounds, which were near 3.5% of everything screened.

SMILES	FBW7 act	MITF inh	GPR151 ag	TEAD-YAP block	GPR151 conf act	GPR119 ag
COc1ccc(OC)c(/C=C2\C(C)=C(C#N)c3nc(N)c(C#N)c(C)c32)c1	0	-1	7.2*	-15	0	3
O=C(Nc1ccc(Cl)c(-c2nc3ccccc3o2)c1)c1cccnc1	0	15	1	-3	·	·
COC(=O)c1ccc(COC(=O)CNC(=O)c2ccccc2)cc1	0	10	1	6	·	·
COc1ccccc1C1NC(c2ccccc2OC)C2C(=O)C1C(c1ccccc1OC)NC2c1ccccc1OC (centres undefined)	0	6	-1	5	·	·
NC(=O)c1ccc(Nc2nccc(-c3ccccc3)n2)cc1	1	-12	-4	23	·	·
CCOC(=O)c1sc(NC(=O)c2ccc(S(=O)(=O)N3CCc4ccccc4C3)cc2)nc1-c1ccccc1	0	-5	1	0	·	·
O=C1NC(=O)C(=Cc2ccc(OC(=O)c3ccccc3Cl)cc2)C(=O)N1	-1	-10	5.5*	-3	0	3
COc1ccc(S(=O)(=O)NC(C)C(=O)Nc2ccccc2)cc1 (centres undefined)	0	16	0	0	·	·
COc1cc(C2C(C(=O)OCc3ccccc3)=C(C)NC3=C2C(=O)CCC3)ccc1O (centres undefined)	0	-2	5.5*	-4	0	7
O=C1OC(/C=C/c2cccc(Cl)c2Cl)=NC/1=C\c1ccccc1C(F)(F)F	0	-1	5.8*	2	-1	-3
CN(C)c1ccc(NC(=O)CC(NCC2CCCO2)C(=O)O)cc1 (centres undefined)	0	-2	-1	-4	·	·
CCOC(=O)N1CCN(C(=O)C(CC)Oc2ccccc2)CC1 (centres undefined)	0	10	-1	4	·	·
O=C(CCS(=O)(=O)c1ccc(Br)s1)NC1CCCc2ccccc21 (centres undefined)	0	-4	0	7	·	·
O=C(Nc1ccc2c(c1)OCO2)c1csc(N2CCN(Cc3ccc4c(c3)OCO4)CC2)n1	0	0	6.4*	4	1	6
O=C(NCC(c1ccc2c(c1)OCO2)N1CCN(c2ccccc2F)CC1)c1cnccn1 (centres undefined)	0	15	5.5*	-23	1	6
CC1=C(C(=O)N2CCN(Cc3ccc4c(c3)OCO4)CC2)C2(CCC(C)CC2)OC1=O (centres undefined)	0	11	6.5*	-2	0	-1
CC(Oc1ccc(Br)cc1)C(=O)Nc1cccc([N+](=O)[O-])c1 (centres undefined)	0	19	6.1*	-8	2	-3
CC(C)Cc1nc(SCC(=O)Nc2ccccc2)c2c(=O)n(C)c(=O)n(C)c2n1	0	-13	8.1*	4	0	11
CCOc1ccc(C(=O)NC(=S)Nc2ccccc2C(=O)OC)cc1	0	6	6.8*	-4	1	-9
Cc1ccccc1-n1c(SCC(N)=O)nc2ccccc2c1=O	0	-9	5.2*	-3	-1	-3
Cc1ccccc1Nc1sc(C(=O)c2ccc(Cl)cc2)c(N)c1C(=O)NCc1ccc(Cl)cc1	0	4	1	-2	·	·
CCOc1ccccc1NC(=O)c1c(NC(=O)CNCc2ccccc2)sc2c1CCC2	0	-4	0	9	·	·
N#CC1=C(N)SC(N)=C(C#N)C1c1ccsc1	0	-2	0	6	·	·
CCOc1ccc(C(=O)N2CCc3cc(OC)c(OC)cc3C2COc2ccc(C(=O)OC)cc2)cc1OCC (centres undefined)	0	3	20*	-7	0	0
C=CCN1C(=O)/C(=C/c2ccc(OCC(=O)O)cc2)S/C1=N/c1nccs1	0	6	7.0*	-1	2	4
SMILES	FBW7 act	MITF inh	GPR151 ag	TEAD-YAP block	GPR151 conf act	GPR119 ag
O=C(N/N=C\c1c[nH]c2ccccc12)c1ccc(O)cc1	0	1	0	-3	·	·
Nc1ccc2c(c1)S(=O)(=O)c1cc(N)ccc1O2	0	3	7.4*	-59	0	-6
CCCc1cc(=O)[nH]c2nnc(SCc3cccc(F)c3)n12	0	-1	-1	-7	·	·
Cn1c(Cn2nnc(-c3ccccc3)n2)nnc1SCC(=O)Nc1ccccc1Cl	0	-4	7.6*	-13	1	19
CCN(CC)CCNc1c2c(nc3nnnn13)CCCC2	0	11	0	3	·	·
COc1ccccc1C1c2[nH]c3ccccc3c2CCN1C(C)=O (centres undefined)	0	-8	3	-20	·	·
Cc1c(C(=O)Nc2ccccc2C(F)(F)F)sc2ncn(CC(=O)N3CCOCC3)c(=O)c12	0	2	-1	-6	·	·
COc1cc(/C=C2/C(=O)Nc3ccccc32)cc(OC)c1O	0	1	1	-11	·	·
CCOC(=O)c1ccc(NC(=O)c2sc(NC(=O)c3cc(OC)c(OC)c(OC)c3)c(C(=O)OCC)c2C)cc1	0	4	1	8	·	·
O=[N+]([O-])c1ccccc1CN1CCN(c2ncccn2)CC1	0	25	1	3	·	·
O=C(Cc1csc(-n2cccc2)n1)N1CCN(c2ccccn2)CC1	0	3	5.5*	7	2	0
CC(C)CCNc1c(-c2ccccc2)c(=O)c1=O	0	-9	6.9*	8	1	0
CC(C)(C)c1ccc(OCC(=O)Nc2ncn[nH]2)c(Br)c1	1	10	-1	7	·	·
COc1ccc(-n2c(C)cn3c4c(=O)n(Cc5ccccc5)c(=O)n(C)c4nc23)c(OC)c1	0	3	-1	-1	·	·
CCCCOC(C)n1cc(Cl)c(=O)[nH]c1=O (centres undefined)	0	8	5.1*	7	0	-2
CCOC(=O)c1c(N)sc(-c2ccccc2)c1Cc1ccccc1	0	-7	1	-1	·	·
CCOC(=O)c1[nH]c(C)c(C(=O)NCC(C)C)c1C	0	18	-1	-7	·	·
O=c1c(O)c(-c2ccc(O)c(O)c2)oc2cc(O)ccc12	0	23	-2	-24	·	·
CCCCC(C)(C)[C@H](O)/C=C/[C@H]1C=CC(=O)[C@@H]1C/C=C\CCCC(=O)O	·	-4	13*	·	2	0
CSc1ccc(NC(=O)Nc2c(C)n(-c3ccccc3)c(=O)n2C)cc1	0	7	6.5*	8	0	14

Source: PubChem BioAssay (The Scripps Research Institute Molecular Screening Center)
